The values below come from PubChem BioAssay AID743279 (National Center for Advancing Translational Sciences (NCATS), 2014).

Molecules are shown by their SMILES. The whole screen tested about 360,000 compounds, of which about 17,000 (4.7%) were called active. Roughly 5% stayed inconclusive and do not appear here. Rule as the data show it: active = activity change below about -50%; inconclusive = mostly about -30% to -49%; inactive = weaker than that. Many of the other results were omitted from the sample, so actives are more common in it than they were.
% is scaled to controls: 0 for no effect and ±100 for the full control effect.

A short description of this experiment: qHTS for Inhibitors of Inflammasome Signaling: IL-1-beta AlphaLISA Primary Screen. To be noted: THP-1 LPS/ATP IL-1B secretion, 16 h; at 57.5 µM, active compounds read low. An outline of the steps:
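THP-1 cells pretreated 1 hr with compounds (up to 57.5 uM final), then stimulated with LPS (250 ng/mL final) plus ATP (1.25 mM final); secreted IL-1B measured by AlphaLISA after 16 hr, decreased signal indicating inhibition.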
On the technique in general: Quantitative high-throughput screening tests each substance at several concentrations.
With `CCC(=O)c1ccc(OCC(O)CN2CCN(c3cccc(C(F)(F)F)c3)CC2)cc1` (stereo not drawn), the activity change was -11.4% (inactive).
With `Cc1cccc(N2C(=O)c3ccc(C(=O)Nc4cccc(C(=O)O)c4)cc3C2=O)c1`, the activity change was 10.8% (inactive).
On to `O=C(CNC(=O)c1cc(S(=O)(=O)N2CCOCC2)ccc1N1CCCC1)Nc1ccc(F)c(F)c1`, for which the activity change is -54% (active).
In the case of `CC1CCc2[nH]c3ccc(C(=O)N(C)CC(=O)Nc4cccc(F)c4)cc3c2C1` (stereo not drawn), the activity change was -74.7% (active).
For the compound `CC(=O)/C(=N\Nc1ccc(Cl)cc1Cl)Sc1cccc2cccnc12`, the activity change is -103% (active).
Consider `CS(=O)(=O)c1sc(C(=O)NC(=S)Nc2ccc(OC(F)(F)F)cc2)c2c1C=CCC2`, for which the activity change is 21.9% (inactive).
Regarding `Cn1cccc1/C=N/NC(=O)c1ccc(OC(F)(F)C(F)F)cc1`, the activity change was 81.3% (inactive).
On to `Cc1cc([N+](=O)[O-])c(=O)[nH]c1C`, for which the activity change was 26.9% (inactive).
Turning to `CC1(C(=O)NS(=O)(=O)c2ccccc2)CCN1C(=O)c1ccccc1` (stereo not drawn), the activity change is 21% (inactive).
`CCOC(=O)N1CCC(N2Cc3cccc(C(=O)Nc4c(C)cccc4CC)c3C2=O)CC1`: the activity change is -55.1% (active).
To `CCOC(=O)c1ccc2c(c1)nc(C)n2CC` belongs -16.9% (inactive).
Turning to `O=C(CC[C@H]1O[C@@H](n2ccc(=O)[nH]c2=O)[C@H](O)[C@@H]1O)N[C@H](Cc1ccccc1)C(=O)NCCCN1CCCC1=O`, the activity change is 15.8% (inactive).
For the compound `O=C(Cc1ccc(Br)cc1)NCCc1ccccc1`, the activity change was -1.81% (inactive).
As for `Cc1ccc(-c2nnc(-n3nnc4ccccc43)c3ccccc23)cc1`, the activity change was 55.9% (inactive).
Take `CCC1(CC)Cc2ccccc2-c2nc(CCl)[nH]c(=O)c21`: the activity change is 38.6% (inactive).
To `COC(=O)C1NN=C(C(=O)c2ccc(Br)cc2)C1c1cccc(Br)c1` (stereo not drawn) belongs 19.6% (inactive); to `COc1ccc(-c2ccc(CN3C(CC(C)C)C(=O)N(Cc4cn(CC5CCCCC5)nn4)CCS3(=O)=O)cc2)cn1` (stereo not drawn), -12.3% (inactive).
For the compound `COc1ccc(NS(=O)(=O)c2ccc(O)c(C(=O)OCC(=O)NC3CCCCC3)c2)cc1`, the activity change was 40.3% (inactive).
On to `CCCC(C(=O)OCCN(CC)CC)(c1ccccc1)c1ccccc1`, for which the activity change was -14.1% (inactive).
Take `Cc1ccc(-n2c(SCC(=O)N3CCC(C(=O)O)CC3)nc3ccccc3c2=O)cc1C`: the activity change was 6.5% (inactive).
As for `O=C(CCC(=O)OCc1ccc(Cl)cc1)Nc1ccccc1`, the activity change is 15% (inactive).
Regarding `OCc1ccc(OCCCOc2cccc3cccnc23)cc1`, the activity change was -1.1% (inactive).
For `O=C1c2ccccc2C(=O)c2c1cccc2N1CCN(CCO)CC1`, the activity change was -59.1% (active).
With `CCOc1ccc(/C=C(/C#N)c2nnc(N3CCOCC3)n2-c2ccccc2)cc1OC` the figure was -13.1% (inactive); with `C[C@H]1CN([C@@H](C)CO)C(=O)CCCn2nncc2CO[C@@H]1CN(C)Cc1ccc(Oc2ccccc2)cc1`, 8.16% (inactive); with `COc1ccc(Br)cc1/C=N/Nc1ccc(S(=O)(=O)Nc2ccccc2C(=O)O)cc1[N+](=O)[O-]`, 0% (inactive).
For the compound `COc1ccc(C(=O)NCCNc2ccc([N+](=O)[O-])cn2)cc1`, the activity change is 40.6% (inactive).
To `O=C(Cc1ccccc1)NC(=S)Nc1ccc(N2CCCCC2)cc1` belongs -8.88% (inactive); to `O=C(c1ccccc1)N1CCN(c2cc(-c3ccccc3)nc3cc(-c4cccc(Cl)c4)nn23)CC1`, 15.2% (inactive).
To `COc1ccc(CN2CCC(n3nccc3NC(=O)CCCc3ccccc3)CC2)cc1C` belongs -65% (active); to `COc1ccc(OC)c(C(=O)c2ccc(C(=O)N3CCN(Cc4csc(C)n4)CC3)cc2)c1`, 27.4% (inactive).
`CCC(NC(=O)C1CCCC1)c1ccc(C)cc1` (stereo not drawn): the activity change is 31.4% (inactive).
As for `COc1ccc(C(C)(O)c2nc(-c3ccc(C)c(C)c3)cs2)cc1` (stereo not drawn), the activity change was 22% (inactive).
For the compound `O=Nc1c(O)cc(O)c2ccccc12`, the activity change was -2.52% (inactive).
Turning to `CC(C)Cc1ccc(-c2cc3nc(NCc4cccc(Cl)c4)ccn3n2)cc1`, the activity change is 16.6% (inactive).
Consider `COc1ccc(CNC(=O)CCN2C(=O)c3ccccc3C2=O)cc1`, for which the activity change is -9.34% (inactive).
With `CC(NC(=O)c1ccccc1)C(=O)OCC(=O)Nc1cccc(S(=O)(=O)N2CCCC2)c1` (stereo not drawn) the figure was -0.602% (inactive); with `CCNC(=O)c1ccc(OCC(=O)Nc2ccc(F)cc2)c(OC)c1`, -5.56% (inactive); with `O=C(NCc1cccnc1)c1ccc2nc([C@@H]3O[C@H](CO)[C@H](O)[C@H](O)[C@H]3O)[nH]c2c1`, 2.47% (inactive).
To `CC(=O)c1cccc(-c2ccc(CN3C(CC(C)C)C(=O)N(Cc4cn(CC5CCCCC5)nn4)CCS3(=O)=O)cc2)c1` (stereo not drawn) belongs -9.9% (inactive).
`CCN(CC)S(=O)(=O)c1ccc(N2CCN(C)CC2)c(NC(=O)Nc2ccccc2F)c1`: the activity change was -72.3% (active).
`CCCS(=O)(=O)NC(=O)C1(C)CCCN(C(=O)c2cc(C)on2)C1` (stereo not drawn): the activity change is 19.3% (inactive).
Take `CCCCc1nc2ccc(F)cc2cc1C`: the activity change was 8.78% (inactive).
In the case of `CSCCC(NC(=O)COc1ccccc1)C(=O)N1CCN(c2cccc(C(F)(F)F)c2)CC1` (stereo not drawn), the activity change was -61.8% (active).
For the compound `O=C(Nc1ccccc1)OCc1cn(-c2ccc(Cl)cc2)nn1`, the activity change was 33.8% (inactive).
`CCc1c(C)nc2c(OC)cccc2c1Cl`: the activity change was -3.94% (inactive).
For the compound `CNC(=O)c1cccc2nc3ccccc3nc12`, the activity change was -78.6% (active).
To `CC(C)CNC(=O)C1(C)CCCN1C(=O)CSc1ccccc1` (stereo not drawn) belongs 24.3% (inactive).
Turning to `Cc1cnc(NC(=O)C2CCCC2)s1`, the activity change was -15.9% (inactive).
Turning to `Cc1ccc(S(=O)(=O)N2CCOCC2)cc1NC(=O)CSc1nnc(N)s1`, the activity change is 18.9% (inactive).
With `COc1ccc(Nc2nc(NCc3ccco3)nc(N/N=C/c3ccccc3Cl)n2)cc1` the figure was -12.1% (inactive); with `Cc1c(NC(=O)CSc2nnc(-c3cccnc3)n2N)c(=O)n(-c2ccccc2)n1C`, 25.5% (inactive).
For `CC(C)OC(=O)c1ccc(NCc2cc(O)ccc2O)cc1Cl`, the activity change was 0% (inactive).
Consider `Nc1nc(Nc2ccccc2F)nc(NC2CCCCC2)c1[N+](=O)[O-]`, for which the activity change is -71.1% (active).
With `CC1CCCCC1NC(=O)/C(C#N)=C/C=C/c1ccccc1[N+](=O)[O-]` (stereo not drawn), the activity change is -103% (active).
With `CC(=O)c1ccc(S(=O)(=O)NCc2nnnn2-c2ccccc2)cc1`, the activity change was 8.11% (inactive).
Take `NS(=O)(=O)c1ccc(CCNS(=O)(=O)c2cccc3cccnc23)cc1`: the activity change was 7.82% (inactive).
For `CCOC(=O)c1cc2ccccc2n1CC(=O)c1ccccc1`, the activity change was 28.5% (inactive).
